In PubChem BioAssay (NCATS) one finds Potency and outcome data, which are given here for eleven compounds.

Test [1] can be described thus: qHTS to identify inhibitors of the type 1 interferon - major histocompatibility complex class I in skeletal muscle: primary screen against the NCATS LOPAC collection (AID 1347405).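 Also: human myoblasts with HiBiT tag on endogenous HLA-B stimulated by IFN-beta; lytic HiBiT luminescence reporting HLA-B protein level.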 Also: potency is read from the fitted curve at half-maximal effect. In a few lines:
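HLA-B HiBiT myoblasts, IFN-b 4 ng/ml, dexamethasone-free medium; compounds 7-pt 1:4.3 titration, top 46 uM final; 24 h at 37 C; Nano-Glo HiBiT lytic reagent, 10 min RT, luminescence.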
(In qHTS, concentration-response curves come from the screen itself.)

Test [2] in a line: qHTS for inhibitors of adenylyl cyclases using a fission yeast platform: a pilot screen against the NCATS LOPAC library (AID 1347410). In a few lines:
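S. pombe CHP2027 (AC9-GNAS-PDE4D2) carrying PKA-repressed fbp1-GFP, incubated 18 h at 30C in EMM with LOPAC compounds at up to 57 uM. GFP gain-of-signal read by laser scanning cytometry; DMSO negative control.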

Test [3] concerns the target Calcium and integrin-binding protein 1 (Homo sapiens) (UniProt Q99828). Kind of test: Validation qHTS for Identification of Calcium Integrin Binding protein 1 (CIB1) Competitor (AID 1508618). A digest of the protocol:
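Displacement of FITC-alphaIIb peptide (100 nM) from CIB1-GST (1 uM) is monitored by polarization in quantitative HTS format; buffer carries 5 mM CaCl2 and 125 mM NaCl at pH 7.4, incubations are at room temperature.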

Test [4] is described as follows: Validation qHTS assay for inhibitors of Activation Induced Cytidine Deaminase (AID): UDG Counterscreen signal (AID 1347427). A digest of the protocol: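 Fluorescence at 560 nm excitation, 665 nm emission reports UDG signal after 250 mM NaOH (2x) addition and 30 min. Enzymes (AID 1 uM, UDG 2 U/mL, at 4/3x) preincubated 10 min with compound, then 4 h with 4x 250 nM DJC20/DJC23 substrate at room temperature.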

Test [5] deals with Single-stranded DNA cytosine deaminase (Homo sapiens) (UniProt Q9GZX7). Kind of test: Validation qHTS assay for inhibitors of Activation Induced Cytidine Deaminase (AID): AID signal (AID 1347429). In a few lines: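 AID+UDG coupled FRET deamination; cpds up to 114 uM final; DJC20/DJC23 substrate, 4 hr RT; NaOH stop, 30 min RT; read Ex 540/Em 590.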
Chain of Single-stranded DNA cytosine deaminase (Homo sapiens) (Q9GZX7 whole entry, looked up): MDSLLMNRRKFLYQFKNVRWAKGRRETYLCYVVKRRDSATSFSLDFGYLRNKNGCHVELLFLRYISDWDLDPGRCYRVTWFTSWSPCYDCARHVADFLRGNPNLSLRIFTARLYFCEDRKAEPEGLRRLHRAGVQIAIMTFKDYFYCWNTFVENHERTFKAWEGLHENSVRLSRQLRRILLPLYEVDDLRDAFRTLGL
The target in test [6] is Calcium and integrin-binding protein 1 (Homo sapiens) (UniProt Q99828). Put plainly: Primary qHTS for Identification of Calcium Integrin Binding Protein 1 (CIB1) Competitor (AID 1508620).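 Also: GST tagged CIB1 binding a fluorescein labelled alphaIIb integrin peptide tracer; top concentration of the series differs between compounds.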 In a few lines: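 CIB1-GST (1 uM final) and compound incubated 15 min at room temperature before adding FITC-alphaIIb peptide tracer (100 nM final). Competition for binding read by fluorescence polarization (ex 480, em 540) after another 15 min at room temperature.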
Chain of Calcium and integrin-binding protein 1 (Homo sapiens) (Q99828 whole entry, looked up): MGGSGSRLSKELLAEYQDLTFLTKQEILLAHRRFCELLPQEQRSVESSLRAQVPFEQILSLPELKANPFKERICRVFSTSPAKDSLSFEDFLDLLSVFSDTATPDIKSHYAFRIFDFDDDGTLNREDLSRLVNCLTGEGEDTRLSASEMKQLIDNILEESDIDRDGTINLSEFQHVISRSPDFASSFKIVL

A short description of test [7]: Primary qHTS for inhibitors of La Crosse Virus (LACV) - induced cell death in SH-SY5Y cells (AID 1508616).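 Also: top concentration of the series differs between compounds; higher means more rescue of cells from virus-induced death.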 A digest of the protocol:
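Cytopathicity rescue screen: compounds pinned onto SH-SY5Y cells, which are then infected with LACV (MOI 0.01) and held 6 days at 37C. Percent activity is scaled between infected DMSO control and uninfected DMSO control.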

Results filed as inconclusive are left out. Where a call stands in place of a potency, no number is given. Active and inactive are the calls of the source. Calls follow the shape of the dose curve; as a rule, active = well fitted curve in the direction sought with a large enough effect; inconclusive = small, poorly fitted or top-dose-only effect, or another doubt; inactive = no such curve, though single readings can be large; an effect the other way counts as inactive or inconclusive.

Regarding `CC[C@H]1OC(=O)[C@H](C)C(O[C@H]2C[C@@](C)(OC)[C@@H](O)[C@H](C)O2)[C@H](C)[C@@H](OC2O[C@H](C)C[C@H](N(C)C)[C@H]2O)[C@](C)(O)C[C@@H](C)CN(C)[C@H](C)[C@@H](O)[C@]1(C)O` (stereo partly specified), the Potency result in test [1] was “inactive”. For the same compound, the compound was classed as inactive in test [2] and in test [3].
`CC(C)(C)c1ccc(S(=O)(=O)/C=C/C#N)cc1`: in test [1], the Potency was 7.08 µM (active). Moreover, the call in test [2] and in test [3] was inactive. Further, the Potency entry in test [4] and in test [5] was “inactive” in each case.
Turning to `CCCCCCCC/C=C\CCCCCCCC(=O)NCCO`, the Potency entry in test [1], in test [4] and in test [5] was “inactive” in each case. Besides, the result in test [2] and in test [3] was inactive.
Regarding `CC(C)c1cccc(C(C)C)c1N1C(=O)c2ccc(O)cc2C1=O`, the Potency entry in test [1] is “inactive”. In addition, the result in test [2] and in test [3] was inactive.
Regarding `Cn1c(=O)c(-c2c(Cl)cccc2Cl)cc2cnc(Nc3ccc(N4CCOCC4)cc3)nc21`, the Potency in test [1] was 0.631 µM (active). Besides, the compound was classed as inactive in test [2] and in test [3].
Regarding `COCCOc1cc2nc[nH]c(=O)c2cc1OCCOC`, the Potency entry in test [1] was “inactive”. Besides, the compound was called inactive in test [2] and in test [3].
For `Nc1ccn([C@H]2O[C@H](CO)[C@@H](O)C2(F)F)c(=O)n1`, the Potency entry in test [1] was “inactive”. The call in test [2] and in test [3] was inactive.
As to `NS(=O)(=O)c1ccc(-n2nc(C(F)(F)F)cc2-c2ccc(Cl)cc2)cc1`, the Potency result in test [1] and in test [6] was “inactive” throughout. Moreover, the compound was called inactive in test [2] and in test [3].
As to `C[N+]1(C)C2CC(OC(=O)[C@H](CO)c3ccccc3)CC1C1OC12` (stereo partly specified), the Potency entry in test [1] and in test [7] was “inactive” throughout. Moreover, the compound was classed as inactive in test [2] and in test [3].
As to `NC(=O)C(=O)O`, the Potency result in test [1], in test [4] and in test [5] was “inactive” in each case. Besides, the result in test [2] and in test [3] was inactive.
Consider `CO[C@H]1O[C@@H]2O[C@]3(C)CC[C@@H]4[C@@H](C)CC[C@H]([C@H]1C)[C@]24OO3`, for which the Potency entry in test [1] is “inactive”. The call in test [2] and in test [3] was inactive.
